Measurements from PubChem BioAssay AID1159580 (chemical genetic matrix, 2015).
Screen size: about 5,500 compounds; about 2,000 (36%) were called active. Another 18% or so got no clear call; they are omitted. No stated cut-off is given here; in the data, active means normalized growth mostly below about 0.91 (no sharp cut-off); inconclusive means no clear call, values can overlap the other calls; inactive means mostly above about 0.92. This is one part of the list.

Assay: chemical genetic growth profiling, strain panel (AID 1159580);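 further: tested at 20 µM; growth read once vehicle control cultures reached saturation at 30 °C; 1 = growth at the plate median or of vehicle wells; lower values mean less growth of the strain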
Conditions: growth OD
[1] = S. cerevisiae deletion strains, locus YAL013W, strain DEP1, hits give low values
[2] = S. cerevisiae deletion strains, locus YBR229C, strain ROT2, hits give low values
[3] = S. cerevisiae deletion strains, locus YDL101C, strain DUN1, hits give low values
[4] = S. cerevisiae deletion strains, locus YDR150W, strain NUM1, hits give low values
[5] = S. cerevisiae deletion strains, locus YEL061C, strain CIN8, hits give low values
[6] = S. cerevisiae deletion strains, locus YGR078C, strain PAC10, hits give low values
[7] = S. cerevisiae deletion strains, locus YGR229C, strain SMI1, hits give low values
[8] = S. cerevisiae deletion strains, locus YHR030C, strain SLT2, hits give low values
[9] = S. cerevisiae deletion strains, locus YHR087W, strain rtc3, hits give low values
[10] = S. cerevisiae deletion strains, locus YJL187C, strain SWE1, hits give low values
[11] = S. cerevisiae deletion strains, locus YJR043C, strain POL32, hits give low values
[12] = S. cerevisiae deletion strains, locus YJR075W, strain HOC1, hits give low values
[13] = S. cerevisiae deletion strains, locus YLR039C, strain RIC1, hits give low values
[14] = S. cerevisiae deletion strains, locus YLR058C, strain SHM2 (second series), hits give low values
[15] = S. cerevisiae deletion strains, locus YLR085C, strain ARP6, hits give low values
[16] = S. cerevisiae deletion strains, locus YLR262C, strain YPT6, hits give low values
[17] = S. cerevisiae deletion strains, locus YML094W, strain GIM5, hits give low values
[18] = S. cerevisiae deletion strains, locus YMR219W, strain ESC1, hits give low values
[19] = S. cerevisiae deletion strains, locus YMR263W, strain SAP30, hits give low values
[20] = S. cerevisiae deletion strains, locus YNL153C, strain GIM3, hits give low values
[21] = S. cerevisiae deletion strains, locus YNL298W, strain CLA4 (second series), hits give low values
[22] = S. cerevisiae deletion strains, locus YNL322C, strain KRE1, hits give low values
[23] = S. cerevisiae deletion strains, locus YNR030W, strain Alg12, hits give low values
[24] = S. cerevisiae deletion strains, locus YOL006C, strain TOP1, hits give low values
[25] = S. cerevisiae deletion strains, locus YPL055C, strain LGE1, hits give low values
[26] = S. cerevisiae deletion strains, locus YPL241C, strain CIN2, hits give low values
[27] = S. cerevisiae deletion strains, locus YPR135W, strain CTF4, hits give low values
[28] = S. cerevisiae strains, strain wild type, hits give low values

Measured: normalized growth

Cc1ccc(-n2cccc2)c(NC(=S)Nc2ccc(Br)cc2OC(F)(F)F)c1
active: [8] 0.558 | [13] 0.621 | [15] 0.658 | [16] 0.587 | [21] 0.757
inactive: [1] 0.978 | [2] 1 | [3] 1.02 | S. cerevisiae deletion strains, locus YDL134C, strain PPH21, hits give low values 1.01 | [4] 0.892 | [5] 0.988 | [6] 0.973 | [7] 1.03 | [9] 1.02 | [10] 0.987 | [11] 1.03 | [12] 0.972 | [14] 1.01 | [17] 0.904 | [18] 1.01 | [19] 0.964 | [20] 0.979 | [22] 1.01 | [23] 0.925 | [24] 0.796 | [25] 0.882 | [26] 0.92 | [27] 0.679 | [28] 0.998

Cc1ccc(NC(=S)NCCO)c(C)c1
inactive: [1] 1 | [2] 0.987 | [3] 1.01 | [4] 1 | [5] 0.99 | [6] 1.01 | [8] 1 | [9] 1.01 | [11] 0.997 | [12] 0.978 | [13] 1.01 | [14] 0.996 | [15] 1 | [16] 1 | [17] 1.01 | [18] 1 | [19] 1 | S. cerevisiae deletion strains, locus YNL128W, strain TEP1, hits give low values 1 | [20] 1 | [21] 1.02 | [22] 0.98 | [23] 0.986 | [24] 1.03 | [25] 1.01 | [26] 0.945 | [27] 1.03

COCCCNC(=S)Nc1ccc(C)cc1C
inactive: [1] 0.985 | [2] 0.974 | [3] 0.968 | [4] 0.966 | [5] 1.01 | [6] 0.98 | [7] 0.986 | [8] 0.974 | [9] 1.04 | [10] 0.993 | [11] 0.977 | [12] 1 | [13] 0.975 | [14] 0.982 | [15] 0.921 | [16] 0.961 | [17] 1 | [18] 0.99 | [19] 0.999 | [20] 0.986 | [21] 0.97 | [22] 0.981 | [23] 1 | [24] 0.923 | [25] 1.01 | [26] 0.973 | [27] 0.917 | [28] 0.987
